About 2,000 (4.3%) of roughly 47,000 compounds were called active. Cut-off read from the data, not from the text of the source: active = inhibition above about 30%; inactive = the rest. This excerpt belongs to a sample that is enriched for actives.
Biological target: Ubiquitin carboxyl-terminal hydrolase 8 (Homo sapiens) (UniProt P40818)
Experiment: inhibitors of human USP8 deubiquitinase (AID 1645853)
Conditions: purified USP8, Ub-rhodamine cleavage fluorescence, 30 min; at 20 µM; active compounds read high

Sequence of Ubiquitin carboxyl-terminal hydrolase 8 (Homo sapiens) (P40818 whole entry, looked up): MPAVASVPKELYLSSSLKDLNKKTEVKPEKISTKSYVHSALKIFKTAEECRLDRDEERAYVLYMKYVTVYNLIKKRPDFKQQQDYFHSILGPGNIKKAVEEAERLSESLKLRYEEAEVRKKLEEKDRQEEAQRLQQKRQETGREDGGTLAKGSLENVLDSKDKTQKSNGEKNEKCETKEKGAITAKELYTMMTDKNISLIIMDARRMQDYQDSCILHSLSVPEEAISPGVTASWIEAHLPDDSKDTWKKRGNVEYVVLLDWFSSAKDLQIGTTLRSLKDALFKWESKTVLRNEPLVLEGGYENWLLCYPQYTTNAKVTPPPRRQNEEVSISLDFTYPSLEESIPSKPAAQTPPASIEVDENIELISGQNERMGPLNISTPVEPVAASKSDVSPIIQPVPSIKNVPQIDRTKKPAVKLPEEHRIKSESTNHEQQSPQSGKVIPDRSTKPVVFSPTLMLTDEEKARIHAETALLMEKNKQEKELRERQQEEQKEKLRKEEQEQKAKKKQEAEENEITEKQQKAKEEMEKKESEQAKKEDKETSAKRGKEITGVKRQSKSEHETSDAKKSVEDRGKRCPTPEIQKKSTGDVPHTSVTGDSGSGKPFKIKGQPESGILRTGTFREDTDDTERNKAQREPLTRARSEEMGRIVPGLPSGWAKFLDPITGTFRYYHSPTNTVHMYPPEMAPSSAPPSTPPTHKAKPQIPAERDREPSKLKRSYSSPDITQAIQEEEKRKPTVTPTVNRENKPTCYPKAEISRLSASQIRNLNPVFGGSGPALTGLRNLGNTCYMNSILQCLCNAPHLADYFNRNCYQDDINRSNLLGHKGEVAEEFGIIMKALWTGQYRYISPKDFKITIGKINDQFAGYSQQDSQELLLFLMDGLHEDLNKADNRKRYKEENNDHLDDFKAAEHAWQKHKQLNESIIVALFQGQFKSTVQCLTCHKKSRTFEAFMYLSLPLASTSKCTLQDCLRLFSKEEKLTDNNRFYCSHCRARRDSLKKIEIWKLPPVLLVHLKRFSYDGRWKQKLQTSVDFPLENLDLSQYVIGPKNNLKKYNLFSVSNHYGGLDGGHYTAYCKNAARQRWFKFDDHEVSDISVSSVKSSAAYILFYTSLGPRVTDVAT

| SMILES | inhibition |
| --- | --- |
| Cc1nnn(C23CC4CC(CC(C(=O)NC5CCCC5)(C4)C2)C3)n1 | 30.1% (active) |
| Nc1ccccc1-c1nnc(Cc2ccccc2)c(=O)[nH]1 | -0.271% (inactive) |
| COc1ccccc1C(=O)Nc1cccc(Oc2ccccc2)c1 | 11.4% (inactive) |
| Cc1nc(-c2ccc(C(=O)NCc3ccc4c(c3)OCO4)cc2)cs1 | 7.04% (inactive) |
| N#Cc1cccc(S(=O)(=O)c2c[nH]c3ccc(Cl)cc3c2=O)c1 | 46.9% (active) |
| CCN1CCN(c2ccc(NC(=O)C3CCCCC3)cn2)C1=O | 1.18% (inactive) |
| CCc1cc(=O)n(CC(=O)Nc2cc(C)on2)c(-c2ccccc2)n1 | -44.3% (inactive) |
| CCN(C(=O)CSc1nnc(-c2ccncc2)o1)c1ccccc1 | 14.4% (inactive) |
| Cc1ccc(N2C(=O)CN(S(C)(=O)=O)CC2(C)C(=O)NC2CCCCC2)c(C)c1 (centres undefined) | 15.1% (inactive) |
| CC(C)C(=O)N1CCN2[C@H](C[C@@H](C(=O)N(C)C)[C@]23C(=O)Nc2ccccc23)C1 | 18.9% (inactive) |
| COc1cccc(C2C3=C(CC(C)(C)CC3=O)Nc3ccccc3N2C(=O)Cc2ccccc2)c1 (centres undefined) | 2.23% (inactive) |
| CCc1ccccc1NC(=O)CSc1nnc(-c2ccncc2)o1 | 54.3% (active) |
| Cc1cc(NC(=O)CSc2nccn2-c2ccc([N+](=O)[O-])cc2)no1 | -89.6% (inactive) |
| Cc1cc(=O)n(CC(=O)NCc2ccccc2)c(N2CCCC2)n1 | 2.35% (inactive) |
| Cn1cc(-c2nc(CN3CCCC3Cn3cccn3)cs2)cn1 (centres undefined) | -48.6% (inactive) |
| CCCNc1nc(Nc2ccc(OC)cc2)c2cnn(C)c2n1 | -0.418% (inactive) |
| COc1ccc(-c2noc(-c3ccc(N(C)Cc4ccco4)nn3)n2)cc1 | 35.7% (active) |
| COc1cccc(CNC(=O)c2ccc(-c3cncnc3)nc2)c1 | -15.9% (inactive) |
| N#Cc1cccc(S(=O)(=O)N2CCC3(CC2)OC(=O)Nc2ccccc23)c1 | 10.6% (inactive) |
| O=C(O)c1cc(-c2cccc3ccccc23)n[nH]1 | -80.6% (inactive) |
| CN(C)c1ccc(S(=O)(=O)NCC(=O)NCC2CCCCC2)cc1[N+](=O)[O-] | -110% (inactive) |
| COCCN1C(=O)Cc2c(C)nc(C3(C)CCCN(c4ccnc(C)n4)C3)nc21 (centres undefined) | 30.4% (active) |
| C#CCOc1ccc2ccccc2c1CN1CCc2ccccc2C1 | 41.1% (active) |

| SMILES | inhibition |
| --- | --- |
| COCCN1Cc2c(C(=O)N3CCCCC3)ncn2-c2ccccc2S1(=O)=O | -27.7% (inactive) |
| CC1=C(C(=O)Nc2ccccc2)C(c2ccc(OCc3c(Cl)cccc3Cl)cc2)n2ncnc2N1 (centres undefined) | -1.68% (inactive) |
| Cc1nc2cc(-c3noc(-c4sc(C)nc4C)n3)ccc2o1 | 7.81% (inactive) |
| CCc1cc(C2CCCN2C(=O)c2cc(-c3ccccc3F)no2)on1 (centres undefined) | 0.852% (inactive) |
| Cc1nnc2ccc(-c3ccc(NC(=O)c4ccc(Br)o4)cc3)nn12 | 65.6% (active) |
| O=C(Cc1ccc(F)cc1)Nc1ccccc1Cc1ccccc1 | 19.3% (inactive) |
| O=C(Nc1ccc2oc(-c3ccccc3)nc2c1)c1cccc(-n2cnnc2)n1 | 3.67% (inactive) |
| COc1ccc(-c2nc(C3CC(=O)N(c4ccccc4)C3)no2)cc1 (centres undefined) | 12.9% (inactive) |
| O=C(c1ccccc1)c1ccc(NC2CCCc3ccccc32)c([N+](=O)[O-])c1 (centres undefined) | -7.98% (inactive) |
| Cn1cc(-c2nc(C(=O)Nc3ccc(F)cc3)cs2)c2cccnc21 | 30.4% (active) |
| CCc1ccccc1NS(=O)(=O)c1c(C)[nH]c(C)c1C(=O)N1CCCC1 | 2.16% (inactive) |
| COc1nc2c(c(-c3ccc[nH]3)c1C#N)Cc1ccccc1-2 | -97.1% (inactive) |
| COc1cccc(CNC(=O)c2ccc3c(=O)nc4c(-c5ccccc5)n[nH]n4c3c2)c1 | 71.8% (active) |
| COc1ccc(CN2Cc3ccccc3OC3(CCC(CO)CC3)C2)c(F)c1 (centres undefined) | -66.5% (inactive) |
| CCN1C(=O)c2ccccc2C(=O)[C@@]2(C)CN(C(=O)c3ccccc3)C[C@@H]12 | 15.6% (inactive) |
| Cc1ccc2occ(CC(=O)Nc3sc4c(c3C(=O)NCc3cccnc3)CCCC4)c2c1 | 20.7% (inactive) |
| O=C(Nc1ccc2c(c1)OCO2)N1CCCCCC1 | 5.28% (inactive) |
| Cn1c(=O)c(-c2ccc(C(=O)NCc3ccc(F)cc3F)cc2)nc2cccnc21 | 15.4% (inactive) |
| O=C(C1CCC1)N1CCCN(c2ccc([N+](=O)[O-])cn2)CC1 | -127% (inactive) |
| CC(C)c1nnc(NC(=O)C2CC(=O)N(CCc3ccc(F)cc3)C2)s1 (centres undefined) | -27.4% (inactive) |
| O=C(NCCc1ccccc1)c1ccc2c(=O)nc3c(-c4ccccc4F)n[nH]n3c2c1 | 2.58% (inactive) |
| Cc1noc(C)c1S(=O)(=O)NCc1ccc2c(c1)CCN2C(=O)C(C)C | 21.9% (inactive) |
| Cc1nn(-c2ccc(F)cc2)c(C)c1S(=O)(=O)NCc1ccc2c(c1)OCO2 | -20.2% (inactive) |

| SMILES | inhibition |
| --- | --- |
| CCC(Oc1ccccc1)C(=O)NCc1ccc2c(c1)OCO2 (centres undefined) | -79.7% (inactive) |
| COc1ccc(CNC(=O)CSc2nnc3c4ccccc4nc(-c4ccco4)n23)cc1 | -1.03% (inactive) |
| COc1cc(Cl)c(NC(=O)c2cc(-c3ccccn3)n[nH]2)c(OC)c1 | 49.3% (active) |
| COc1cc(N2CC[C@@H]3[C@@H](CO[C@H]3CNc3ncccn3)C2)ncn1 | -92.4% (inactive) |
| CCOc1ccccc1NC(=O)COc1cccc2c1OC(C)(C)C2 | 8.84% (inactive) |
| O=C(CCOc1ccccc1F)Nc1ccc2c(c1)OCO2 | 7.17% (inactive) |
| O=S1(=O)c2ccccc2C(Oc2ccccc2)CN1CCO (centres undefined) | -13.4% (inactive) |
| Cc1cc(Cl)ccc1OCCCC(=O)NCc1ccccn1 | -25% (inactive) |
| COc1ccc(CC2c3cc(OC)c(OC)cc3CCN2C(=O)c2ccc(C)c(Cl)c2)cc1OC (centres undefined) | 36.3% (active) |
| O=C(/C=C/c1ccc(Cl)cc1)Nc1ccc2c(c1)OCCO2 | -8.51% (inactive) |
| CC(C)Cc1nc2sc3c(NCc4ccco4)ncnc3c2c2c1CCC2 | 16.6% (inactive) |
| CSc1ncnc2c1sc1nc(-c3ccccc3)c3c(c12)CC(C)(C)OC3 | 2.79% (inactive) |
| O=S(=O)(Cc1nnc(-c2cc(Cl)cc(Cl)c2)o1)c1ccc(Cl)cc1 | 45.6% (active) |
| O=C1NC2(COC3(CCN(Cc4cccnc4)CC3)C2)Nc2ccc(Cl)cc21 (centres undefined) | -202% (inactive) |
| COc1ccc(NC(=O)CSc2ncccc2C(=O)N2CCC(Cc3ccccc3)CC2)cc1OC | -0.608% (inactive) |
| Cn1nnnc1-c1cc(Cl)cc(Cl)c1 | -13.4% (inactive) |
| Cc1nc(-c2ccc(C)c(S(=O)(=O)NCC(=O)Nc3cccc(Cl)c3)c2)no1 | 7.8% (inactive) |
| COc1ccc2c(c1)c(N1CCCC1=O)c(C(=O)NCc1ccccn1)n2C | -0.85% (inactive) |
| CCN(CC)c1nc2ccccc2nc1C(=O)Nc1ccc(N2CCOCC2)cc1 | -1.27% (inactive) |
| Nn1c(SCC(=O)Nc2ccccc2F)nnc1-c1n[nH]c2c1CCC2 | 7.87% (inactive) |
| CCCN1CCC(N2C[C@@H]3CN(S(=O)(=O)c4ccccc4)C[C@@H]3C2)CC1 | -38.2% (inactive) |
| CN1CCCN(C(=O)c2cc(-c3ccn(C)n3)n3ccccc23)CC1 | -22.2% (inactive) |
| c1coc(CNc2nc(Nc3cccc4ccccc34)nc3ccccc23)c1 | 35.8% (active) |

| SMILES | inhibition |
| --- | --- |
| Cc1ccc(-n2c3c(c(=O)[nH]c2=O)CN(Cc2ccco2)CN3)cc1 | -10.7% (inactive) |
| CN1[C@@H](CCC(=O)N2CCc3ccccc32)CNC(=O)[C@@H]2[C@H]1CCN2Cc1ncc[nH]1 | -8.85% (inactive) |
| COCCn1cnc2c1c(=O)n(CC(=O)Nc1c(C)cc(C)cc1C)c(=O)n2Cc1ccccc1 | 32.6% (active) |
| Cc1cc(F)ccc1NC(=O)Cc1n[nH]c(Cc2ccccc2)n1 | 2.95% (inactive) |
| O=S(=O)(Nc1ccc(N2CCOCC2)cc1)c1cccc2cccnc12 | -35.6% (inactive) |
| Cc1ccc(-c2nnc(CCC(=O)O)o2)cc1 | 3.95% (inactive) |
| O=C(CSc1ccc2nnc(-c3ccccc3)n2n1)N1CCCc2ccccc21 | 29.4% (inactive) |
| CCCCCn1c(=O)c2sccc2n2c(CCC(=O)NC3CC3)nnc12 | 5.66% (inactive) |
| COc1ccc(-c2nc3c(c(=O)c4ccccc4n3C)c(=O)n2CCc2ccc(OC)c(OC)c2)cc1 | 33.9% (active) |
| Cc1nc(N)ncc1C(=O)N1CCCC(C)(C(=O)NC2CCCC2)C1 (centres undefined) | 4.82% (inactive) |
| CN(C)S(=O)(=O)N1CCOC(c2cncc(-c3cccc(F)c3)n2)C1 (centres undefined) | -2.26% (inactive) |
| COCCn1c(=O)[nH]c2cc(C(=O)NCc3ccc(Cl)cc3)ccc2c1=O | -1.21% (inactive) |
| COc1cccc(S(=O)(=O)N2CCC(n3cnnc3C3CC3)CC2)c1 | 1.34% (inactive) |
| O=C(NCc1ccco1)c1ccc2c(=O)nc3c(-c4ccc(F)cc4)n[nH]n3c2c1 | -4.4% (inactive) |
| Cn1cccc1/C(C#N)=C\c1ccc2c(c1)OCO2 | 76.2% (active) |
| c1ccc(CN2CCCC(c3nc(-c4cccnc4)n[nH]3)C2)cc1 (centres undefined) | -0.172% (inactive) |
| O=C(COC(=O)c1ccc(F)cc1)NC1CCCc2ccccc21 (centres undefined) | 7.36% (inactive) |
| CCOc1ccc(CNS(=O)(=O)c2cccc(-c3noc(C)n3)c2)cc1OC | -8.47% (inactive) |
| C=C1CCC2[C@](C)(CCC[C@]2(C)C(=O)OC)[C@H]1CCc1ccoc1/C=C/C(=O)O (some centres undefined) | 63.4% (active) |
| CC(=O)N[C@@]12CN(C)CC[C@@H]1[C@@H](c1ccccc1)N(CC(=O)Nc1cc(F)ccc1C)C2 | -5.94% (inactive) |

— PubChem BioAssay AID1645853 (Buhrlage Lab, Dana-Farber Cancer Institute and Novartis …, 2021)
